Laboratory results published in PMC11102866, “Nucleosome-bound NR5A2 structure reveals pioneer factor mechanism by DNA minor groove anchor competition”.
Changes are numbered by the printed parent chain. In names and notes the source's numbering stands.

B1: 122 (nucleosome)
DNA 1: ATCCTGGAGAATCCCGGTGCCGAGGCCGCTCAATTGGTCGTAGACAGCTCTAGCACCGCTTAAACGCACGTACGCGCTGTCCCCCGCGTTTTAACCGCCAAGGGGATTACTCCCTAGTCTCCAGTCAAGGCCAAGATATATACATCCTGTGAT
DNA 2: ATCACAGGATGTATATATCTTGGCCTTGACTGGAGACTAGGGAGTAATCCCCTTGGCGGTTAAAACGCGGGGGACAGCGCGTACGTGCGTTTAAGCGGTGCTAGAGCTGTCTACGACCAATTGAGCGGCCTCGGCACCGGGATTCTCCAGGAT
modifications: reconstituted with mouse histones H2A, H2B, H3.3 and H4
B2: 124 (nucleosome)
DNA 1: B1 DNA 1 with T125G, A127T, A128C, G129A, G130A, C131G, C132G, A133C, A134C, G135A
DNA 2: B1 DNA 2 with C19T, T20G, T21G, G22C, G23C, C24T, C25T, T26G, T27A, A29C
modifications: reconstituted with mouse histones H2A, H2B, H3.3 and H4
B3: 125 (nucleosome)
DNA 1: B1 DNA 1 with T125G, A128T, G129C, G130A, C131A, C132G, A133G, A134C, G135C
DNA 2: B1 DNA 2 with C19G, T20G, T21C, G22C, G23T, C24T, C25G, T26A, A29C
modifications: reconstituted with mouse histones H2A, H2B, H3.3 and H4
B4: 123 (nucleosome)
DNA 1: B1 DNA 1 with T125G, C126T, A127C, G129A, C131G, A133C
DNA 2: B1 DNA 2 with T21G, G23C, C25T, T27G, G28A, A29C
modifications: reconstituted with mouse histones H2A, H2B, H3.3 and H4
B5: 126 (nucleosome)
DNA 1: ATCCTGGAGAATCCCGGTGCCGAGGCCGCTCAATTGGTCGTAGACAGCTCTAGCACCGCTTAAACGCACGTACGCGCTGTCCCCCGCGTTTTAACCGCCAAGGGGATTACTCCCTAGTCTCCAGGCACTCAAGGCCAATATACATCCTGTGAT
DNA 2: ATCACAGGATGTATATTGGCCTTGAGTGCCTGGAGACTAGGGAGTAATCCCCTTGGCGGTTAAAACGCGGGGGACAGCGCGTACGTGCGTTTAAGCGGTGCTAGAGCTGTCTACGACCAATTGAGCGGCCTCGGCACCGGGATTCTCCAGGAT
modifications: reconstituted with mouse histones H2A, H2B, H3.3 and H4
B6: 115 (nucleosome)
DNA 1: ATCCTGGAGAATCCCGGTGCCGAGGCCGCTCAATTGGTCGTAGACAGCTCTAGCACCGCTTAAACGCACGTACGCGCTGTCCCCCGCGTTTTAACCGCCAAGGGGATTACTCCCTAGTCAAGGCCAACGTGTCAGATATATACATCCTGTGAT
DNA 2: ATCACAGGATGTATATATCTGACACGTTGGCCTTGACTAGGGAGTAATCCCCTTGGCGGTTAAAACGCGGGGGACAGCGCGTACGTGCGTTTAAGCGGTGCTAGAGCTGTCTACGACCAATTGAGCGGCCTCGGCACCGGGATTCTCCAGGAT
modifications: reconstituted with mouse histones H2A, H2B, H3.3 and H4
B7: 120 (nucleosome)
DNA 1: B6 DNA 1 with A120T, A121C, G122C, G123T, C125A, A127G, C128G, G129C, T130C, G131A
DNA 2: B6 DNA 2 with C23T, A24G, C25G, G26C, T27C, G29T, C31A, C32G, T33G, T34A
modifications: reconstituted with mouse histones H2A, H2B, H3.3 and H4
B8: 117 (nucleosome)
DNA 1: B1 DNA 1 with C122A, T125G, A127C, G130T, C131G, C132T, A133C
DNA 2: B1 DNA 2 with T21G, G22A, G23C, C24A, T27G, A29C, G32T
modifications: reconstituted with mouse histones H2A, H2B, H3.3 and H4
B9: 121 (nucleosome)
DNA 1: B1 DNA 1 with G124T, T125C, C126A, A128G, G130C, C132A, A133C
DNA 2: B1 DNA 2 with T21G, G22T, C24G, T26C, G28T, A29G, C30A
modifications: reconstituted with mouse histones H2A, H2B, H3.3 and H4
B10: 119 (nucleosome)
DNA 1: B6 DNA 1 with A120T, A121C, G122T, G123C, C124A, C125A, A126G, A127G, G129C, T130A
DNA 2: B6 DNA 2 with A24T, C25G, T27C, T28C, G29T, G30T, C31G, C32A, T33G, T34A
modifications: reconstituted with mouse histones H2A, H2B, H3.3 and H4
B11: 14 (nucleosome)
DNA 1: ATCCTGGAGAATCCCGTCAAGGCCACCGCTCAATTGGTCGTAGACAGCTCTAGCACCGCTTAAACGCACGTACGCGCTGTCCCCCGCGTTTTAACCGCCAAGGGGATTACTCCCTAGTCTCCAGGCACGTGTCAGATATATACATCCTGTGAT
DNA 2: ATCACAGGATGTATATATCTGACACGTGCCTGGAGACTAGGGAGTAATCCCCTTGGCGGTTAAAACGCGGGGGACAGCGCGTACGTGCGTTTAAGCGGTGCTAGAGCTGTCTACGACCAATTGAGCGGTGGCCTTGACGGGATTCTCCAGGAT
modifications: reconstituted with mouse histones H2A, H2B, H3.3 and H4
B12: 113 (nucleosome)
DNA 1: ATCCTGGAGAATCCCGGTGCCGAGGCCGCTCAATTGGTCGTAGACAGCTCTAGCACCGCTTAAACGCACGTACGCGCTGTCCCCCGCGTTTTAACCGCCAAGGGGATTACTCCCTTCAAGGCCAGCACGTGTCAGATATATACATCCTGTGAT
DNA 2: ATCACAGGATGTATATATCTGACACGTGCTGGCCTTGAAGGGAGTAATCCCCTTGGCGGTTAAAACGCGGGGGACAGCGCGTACGTGCGTTTAAGCGGTGCTAGAGCTGTCTACGACCAATTGAGCGGCCTCGGCACCGGGATTCTCCAGGAT
modifications: reconstituted with mouse histones H2A, H2B, H3.3 and H4
B13: 116 (nucleosome)
DNA 1: B6 DNA 1 with C119T, A120C, G122A, C124G, A126C
DNA 2: B6 DNA 2 with T28G, G30C, C32T, T34G, G35A
modifications: reconstituted with mouse histones H2A, H2B, H3.3 and H4
B14: 118 (nucleosome)
DNA 1: B6 DNA 1 with A120T, A121T, G122C, G123A, C124A, C125G, A126G, A127C, G129A
DNA 2: B6 DNA 2 with C25T, T27G, T28C, G29C, G30T, C31T, C32G, T33A, T34A
modifications: reconstituted with mouse histones H2A, H2B, H3.3 and H4
B15: 114 (nucleosome)
DNA 1: B6 DNA 1 with G117T, T118C, C119A, A121G, G123C, C125A, A126C
DNA 2: B12 DNA 2 with C29T, T30G, G32C, C34T, T36G, G37A, A38T
modifications: reconstituted with mouse histones H2A, H2B, H3.3 and H4

molecular target: NR5A2 wild type;histone octamer (Homo sapiens;, UniProt O00482;C0HKE1;Q6ZWY9;P84244;P62806 1-541;2-130;2-126;2-136;2-103, |); experiment: SeEN-seq (EMSA of nucleosome library followed by sequencing); 0.8 uM human NR5A2; 20 mM Tris-HCl pH 7.5, 120 mM NaCl, 1 mM MgCl2, 10 uM ZnCl2, 1 mM DTT, 100 ug/ml BSA, room temperature, 30 min; 0.1 uM nucleosome library; high values mean tight binding

| Binder | binding signal |
| --- | --- |
| B1 | 0.909 log2 enrichment (bound/unbound, relative to Widom 601) |
| B2 | 3.87 log2 enrichment (bound/unbound, relative to Widom 601) |
| B3 | 4.55 log2 enrichment (bound/unbound, relative to Widom 601) |
| B4 | 1.01 log2 enrichment (bound/unbound, relative to Widom 601) |
| B5 | 4.66 log2 enrichment (bound/unbound, relative to Widom 601) |
| B6 | 0.998 log2 enrichment (bound/unbound, relative to Widom 601) |
| B7 | 0.677 log2 enrichment (bound/unbound, relative to Widom 601) |
| B8 | 1.13 log2 enrichment (bound/unbound, relative to Widom 601) |
| B9 | 0.664 log2 enrichment (bound/unbound, relative to Widom 601) |
| B10 | 0.607 log2 enrichment (bound/unbound, relative to Widom 601) |
| B11 | 3.44 log2 enrichment (bound/unbound, relative to Widom 601) |
| B12 | 0.896 log2 enrichment (bound/unbound, relative to Widom 601) |
| B13 | 1.39 log2 enrichment (bound/unbound, relative to Widom 601) |
| B14 | 1.08 log2 enrichment (bound/unbound, relative to Widom 601) |
| B15 | 1.13 log2 enrichment (bound/unbound, relative to Widom 601) |

molecular target: mouse Nr5a2 wild type;histone octamer (Mus musculus;, UniProt P45448;C0HKE1;Q6ZWY9;P84244;P62806 1-560;2-130;2-126;2-136;2-103, |); experiment: SeEN-seq (EMSA of nucleosome library followed by sequencing); 1.2 uM mouse Nr5a2; 20 mM Tris-HCl pH 7.5, 120 mM NaCl, 1 mM MgCl2, 10 uM ZnCl2, 1 mM DTT, 100 ug/ml BSA, room temperature, 30 min; 0.1 uM nucleosome library; high values mean tight binding

| Binder | binding signal |
| --- | --- |
| B1 | 0.939 log2 enrichment (bound/unbound, relative to Widom 601) |
| B2 | 2.91 log2 enrichment (bound/unbound, relative to Widom 601) |
| B3 | 3.58 log2 enrichment (bound/unbound, relative to Widom 601) |
| B4 | 1.41 log2 enrichment (bound/unbound, relative to Widom 601) |
| B5 | 3.59 log2 enrichment (bound/unbound, relative to Widom 601) |
| B6 | 1.02 log2 enrichment (bound/unbound, relative to Widom 601) |
| B7 | 0.768 log2 enrichment (bound/unbound, relative to Widom 601) |
| B8 | 1.34 log2 enrichment (bound/unbound, relative to Widom 601) |
| B9 | 0.599 log2 enrichment (bound/unbound, relative to Widom 601) |
| B10 | 0.776 log2 enrichment (bound/unbound, relative to Widom 601) |
| B11 | 2.91 log2 enrichment (bound/unbound, relative to Widom 601) |
| B12 | 0.869 log2 enrichment (bound/unbound, relative to Widom 601) |
| B13 | 2.15 log2 enrichment (bound/unbound, relative to Widom 601) |
| B14 | 1.4 log2 enrichment (bound/unbound, relative to Widom 601) |
| B15 | 1.08 log2 enrichment (bound/unbound, relative to Widom 601) |
